AI-2 QS modul: Vibrio harveyi AI-2 quorum sensing modulation; activity change, % at 7.5 µM; actives 0.4% (n = 300,000); Vibrio harveyi JMH597 AI-2 luminescence/OD600 ratio, 9 h; hits give low values; strain lacks LuxN and CqsS sensors; 0 = neutral-control median; in the data active = activity change below about -75%, passing the limit was not always enough;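 note: luminescence divided by OD600 gain over 9 h not by final OD600 alone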
NR3A LBD binder: modulates the human NR3A ligand-binding domain; actives 2.5% (n = 340,000); Tm shift relative to glycine control, % at 25 µM; NR3A LBD differential scanning fluorimetry, Tm shift; 0% = protein alone, 100% = glycine-bound protein; AID 1259313;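 active = melting temperature shift of at least 10% of the positive control shift, at one fixed dose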
NTR1 ag: activates human neurotensin receptor 1; activation, % at 20 µM; actives 0.17% (n = 330,000); P30989; NTR1-U2OS beta-arrestin-GFP spot imaging, agonist mode; AID 493036;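 active = activation at or above 40% of the spot to cytoplasm intensity ratio, with at least 20 cells analyzed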;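 note: 0% = DMSO without peptide and 100% = 100 nM NTR1 peptide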
Target sequence (P30989 whole entry, looked up): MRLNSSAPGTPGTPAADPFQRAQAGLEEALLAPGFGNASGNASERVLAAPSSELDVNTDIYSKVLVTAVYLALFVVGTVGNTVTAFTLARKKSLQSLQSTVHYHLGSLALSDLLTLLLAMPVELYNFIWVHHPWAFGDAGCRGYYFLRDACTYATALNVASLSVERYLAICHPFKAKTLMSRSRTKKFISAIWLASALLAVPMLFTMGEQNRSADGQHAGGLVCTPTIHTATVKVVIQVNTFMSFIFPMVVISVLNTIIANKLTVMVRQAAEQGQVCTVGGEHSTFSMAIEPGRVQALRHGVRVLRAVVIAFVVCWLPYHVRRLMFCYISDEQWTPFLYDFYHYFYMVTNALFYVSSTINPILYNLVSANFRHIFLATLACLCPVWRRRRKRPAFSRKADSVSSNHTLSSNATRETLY
Cardio protect: modulators protecting cardiomyocytes from myocardial damage. H9c2 cardiomyocytes, H2O2 injury protection, ATPLite, 2 h. protection from H2O2 cell death, % at 20 µM. actives 0.63% (n = 360,000);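 active = compounds giving at least 50% protection of heart cells from peroxide-induced death in the single-dose screen, raw or plate-pattern-corrected value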;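 note: 0% = DMSO wells with peroxide and 100% = DMSO wells without peroxide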
AHR act: activates the human aryl hydrocarbon receptor | actives 2.5% (n = 320,000) | activation, % at 5 µM | AHR-responsive luciferase reporter cells, luminescence | AID 2796; in the data active = activation above about 47%;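 note: 0% = vehicle wells and 100% = reference agonist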
SUMO Mot1 rescue: blocks SUMOylation pathway, rescuing yeast Mot1-301 growth | S. cerevisiae Mot1-301 growth rescue, ATP luminescence, 38.5C; percent above DMSO median, 100 means doubled | growth rescue, % at 18.8 µM | actives 1% (n = 320,000) | AID 2716;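 active = every valid replicate shows activation above 250% relative to neutral control wells; inactive = the rest, any valid replicate at or below 250%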;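 note: OY570 slx delta 5 strain wells were the positive control but not used for scaling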
Numbers without * were called inactive; x = not tested or not shown. The list is not random: actives were taken first. Their share in the collection is about 6.2%.

SMILES	AI-2 QS modul	NR3A LBD binder	NTR1 ag	Cardio protect	AHR act	SUMO Mot1 rescue
NNc1nc(Nc2ccccc2)nc(N2CCCCC2)n1	9	0	1	5	20	36
CC(C)c1c(C(=O)N/N=C/c2ccc(OCc3ccccc3)cc2)nnn1-c1nonc1N	11	32*	11	1	-1	-6
O=C(CSc1nc2ccccc2[nH]1)NCc1ccc2c(c1)OCO2	12	-6	0	4	55*	-15
COC(=O)C(Cc1ccc(OC(=O)c2ccc(C)cc2)cc1)N1Cc2ccccc2C1=O (stereo not given)	8	14*	0	-17	9	16
CCC(CC)C(=O)N(CCc1ccc(OC)cc1)Cc1nc2ccccc2c(=O)[nH]1	14	-1	2	56*	3	-32
Cc1ccnc(NC(=O)c2ccccc2[N+](=O)[O-])c1	11	-1	0	-3	15	1
CCCCC(=O)Nc1nn(CC(C)C)c2nc3ccccc3cc12	23	-2	3	9	39	4
Oc1c(Br)cccc1/C=N/c1ncn[nH]1	9	-1	-1	67*	2	14
CC(C)CC(N)c1csc(Nc2ccc(C(F)(F)F)cn2)n1 (stereo not given)	x	x	x	-32	x	x
COC(=O)c1ccc(NC(=O)c2cccc(NC(=O)c3ccco3)c2)cc1	15	-6	-1	-6	3	17
CCC1(CC)NC(=O)N(CC(=O)OC(C)C(=O)Nc2cc([N+](=O)[O-])ccc2OC)C1=O (stereo not given)	3	7	0	1	0	103
N#CC(C(=O)Nc1ccc(Cl)c(Cl)c1)=C1Nc2ccccc2N1	10	4	6	-9	7	-27
COC(=O)c1cc(NC(=S)Nc2cc(Cl)cc(Cl)c2)cc(C(=O)OC)c1	26	16*	0	-27	4	-8
CC(=O)c1ccc(NC(=O)CSC2=NS(=O)(=O)c3cc(Cl)ccc3N2)cc1	7	12*	0	2	1	-10
CCN(CC)C(=O)C1=C(C)N(Cc2ccc(C(C)(C)C)cc2)C(=O)C(CC(=O)NC2CC2)C1 (stereo not given)	x	x	x	-3	x	x
CCc1nc(SCC(=O)c2cccs2)c2oc3ccccc3c2n1	-12	3	13	-10	57*	-6
CCOC(=O)N/N=C\c1ccc([N+](=O)[O-])o1	-89*	-4	-1	-5	2	20
COc1ccc2nc(SC(C)C(=O)NCC(=O)Nc3ccc(F)c(F)c3F)[nH]c2c1 (stereo not given)	x	1	0	-4	x	x
CCc1noc(C)c1C(=O)Nc1nc(-c2cc(C)ccc2C)c(C)s1	46	1	2	-6	1	108
COc1cc(CN2CCNC(=O)C2CC(=O)N(C)CCN2CCOCC2)cc(OC)c1 (stereo not given)	4	0	-1	-2	x	x
O=C(NCc1ccccn1)c1cc(-c2ccc(Cl)cc2)nc2ccccc12	7	10	2	23	35	10
CC1CC(C)(C)NC(=S)N1CCC(=O)Nc1ccc2c(c1)OCCO2 (stereo not given)	x	-2	-2	69*	-1	151
O=c1cc(-c2ccc(O)cc2)oc2ccc3ccccc3c12	x	24*	38	-24	-4	55
COc1ccc(Cc2nc(C)cc(Cl)n2)cc1[N+](=O)[O-]	-43	2	0	0	0	3
COc1ccc2nc(C)cc(N/N=C/c3cccc(OC)c3O)c2c1	12	-1	41*	-16	111*	-16
SMILES	AI-2 QS modul	NR3A LBD binder	NTR1 ag	Cardio protect	AHR act	SUMO Mot1 rescue
Cc1nc(C)c(NC(=O)N2CCc3ccccc32)cc1NC(=O)N1CCc2ccccc21	10	-6	-1	-3	50*	-4
O=C(Nc1ccc2c(c1)oc1ccccc12)c1ccc(Br)o1	-3	29*	4	-27	17	-4
COc1ccc(C2C(C(=O)c3ccco3)=C(O)C(=O)N2CC2CCCO2)cc1OC (stereo not given)	15	0	0	3	1	-1
COc1ccc(C(=O)Nc2ccc(Cl)cn2)cc1Cl	32	30*	-1	5	16	40
COc1ccc(NS(=O)(=O)c2cc(NC(=O)[C@@H](NC(=O)c3ccccc3)C(C)C)ccc2C)cc1	9	13*	-1	-6	0	-27
O=C(N/N=C/c1c[nH]c2ccccc12)c1ccn(Cc2ccc(Cl)cc2Cl)n1	26	2	6	-13	50*	28
COc1ccc(N(CC(=O)NCc2ccco2)C(=O)CCC(=O)Nc2nccs2)c(OC)c1	1	-5	-1	2	2	318
O=[N+]([O-])c1ccc2[nH]c(O)c(N=Nc3ccc(F)cc3)c2c1	9	0	4	-8	40	-2
CCCc1c(C(=O)NNc2cccc(Cl)c2)cnn1-c1ccccc1	21	0	0	-5	-3	478*
CC(C)(C)Cc1c(-c2cccc(Br)c2)nc2ccc(Br)cn12	x	x	x	-2	x	x
O=C(O)c1cccnc1Sc1ccccc1Cl	-2	0	1	0	10	x
Cc1ccnc(NC(=O)/C=C/c2ccccc2[N+](=O)[O-])c1	20	x	-1	x	72*	-6
Cc1noc(C)c1S(=O)(=O)Nc1ccc2c(c1)CC(=O)N([C@H](C)CO)C[C@H](C)[C@H](CN(C)S(=O)(=O)c1ccc(F)cc1)O2	x	0	-2	1	-1	4
Cc1cc2[nH]c(=O)cc(-c3ccccc3)n2n1	13	0	0	-11	1	93
Nc1nonc1-n1nnc(C(=O)N/N=C/c2c(Cl)cccc2Cl)c1CSC1=NCCS1	34	-2	4	2	2	-4
CC(C)CN1CCC(=O)N([C@H](COc2ccccc2)c2ccccc2)CC1	-8	-2	2	2	5	8
CN1C(=O)/C(=C/c2ccccc2OCc2ccc(F)cc2)N(C)C1=S	16	-11	6	1	78*	-6
O=C(NCCN1CCCC(O)C1)c1cc(COc2cccc(C(F)(F)F)c2)on1 (stereo not given)	x	x	x	4	x	x
CCCNC(=O)C1(CC2CC(c3ccccc3)=NO2)CCN(C(=O)C2(C)CC2)CC1 (stereo not given)	13	-1	11	0	1	355*
O=C(N/N=C\c1ccc(F)cc1)c1csnn1	23	12*	0	-1	21	1
COc1ccc(C(=O)NC2CC2)cc1OC1CCN(Cc2cc(C)c(C)cc2C)CC1	40	103*	0	2	5	2
CCOc1ccc(N(C)S(=O)(=O)c2ccc3[nH]cc(C(=O)NCC4CCCO4)c(=O)c3c2)cc1 (stereo not given)	18	-3	0	-10	56*	73
CC(C)Oc1cc(NC(=O)CS(=O)CC(=O)Nc2cccc(C(F)(F)F)c2)c(Cl)cc1Cl (stereo not given)	36	26*	11	-2	1	31
O=C(N/N=C/c1c[nH]c2ccc(Br)cc12)c1ccn(Cc2ccc(Cl)cc2)n1	6	18*	10	24	7	-16

Assay outcomes as filed in PubChem BioAssay.
